Test results reported in PubChem BioAssay (NCI).
Values joined by “and” are separate entries in the source; they are usually repeats but may differ in a detail not shown here. Equal values may be shown once. This is part of a sample that, as a whole, favours compounds with a hit. Of some 83,000 tested, about 20% had one in any assay.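 Cells were grown in 96-well plates and exposed to the test compound at a single concentration for 48 hours; results are reported as percent growth, with values below 10 considered active.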 Active and inactive are the calls of the source.

tested on: TK-10 renal; experiment: NCI-60 one-dose screen, 48 h (100 = growth as untreated, 0 = no growth, -100 = all killed); conditions: 10 µM unless noted

Compound | growth
CC1OC(OC2C(OC3CCC4(C)C(CCC5(C)C4CC=C4C6CC(C)(C)CCC6(C(=O)O)CCC45C)C3(C)CO)OCC(O)C2O)C(O)C(O)C1O (centres undefined) | -92.1% [100 µM] (active) and -100% [100 µM] (active)
C=C(CO)C(=O)OC1CC(=C)C2CC(O)C(C)C2C2OC(=O)C(=C)C12 (centres undefined) | 103% [100 µM] (inactive) and -92% [100 µM] (active)
O=C(O)CCCOc1cc(-c2ccccc2F)nc2cc3c(cc12)OCO3 | 53.8% [100 µM] (inactive) and 2.37% [100 µM] (active)
Cc1ccc(NC(=S)C#N)cc1Cl | 7.58% [100 µM] (active) and -53.9% [100 µM] (active)
Cc1c2c(c(C)c3c[n+](C)ccc13)Oc1ccccc1O2 | -2.16% [100 µM] (active) and -100% [100 µM] (active)
CC1=C(Cl)C[C@@H](/C(C)=C\Cl)O[C@@]1(O)C(Br)Br | 101% [100 µM] (inactive) and -87.5% [100 µM] (active)
CN1CCc2cc3c(c4c2C1C(O)c1ccccc1-4)OCO3 (centres undefined) | 9.4% [100 µM] (active) and -86.5% [100 µM] (active)
CC1(C)CCC2(C(=O)O)C(O)CC3(C)C(=CCC4C5(C)CCC(OC6OCC(O)C(O)C6OC6OCC(O)C(O)C6OC6OCC(O)C(OC7OC(CO)C(O)C(O)C7O)C6O)C(C)(C)C5CCC43C)C2C1 (centres undefined) | 116% [100 µM] (inactive) and 15.1% [100 µM] (inactive)
CC(C)(C)N/N=C(/Cc1nc2c3c(ccc2[nH]c1=O)C(=O)c1ccccc1C3=O)C(=O)NC1=C(Cl)C(=O)c2ccccc2C1=O | 59.3% [100 µM] (inactive) and -41.1% [100 µM] (active)
